From PubChem BioAssay

experiment: growth of efflux-deficient E. coli DRC39 – strain DRC39, OD650, 48 h, E. coli filamentation inducers, primary screen (AID 1179);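 also: screen aims at cell division blockers that make cells filament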; conditions: E. coli DRC39 delta-acrAB growth, higher = more signal, called active from +8 up or from −8 down

z-score, inactive:
COC(=O)C[C@H]1O[C@@]2(C[C@@H]1[Si](C)(C)C)C(=O)N(C)c1ccccc12 0.92
NC(=O)N1C(=O)C2C(C1=O)C1C=C(CCCO)C2C(C2CC2)N1Cc1sc2ccccc2c1Cl (stereo unspecified) 0.152
CCOC(=O)C1=CCC(c2cc3ccccc3[nH]2)N(CCN2CC(C(=O)OCC)=CCC2c2cc3ccccc3[nH]2)C1 (stereo unspecified) -0.732
COCC(=C=CC[C@H](O)c1ccccc1OCCO)C[C@H](O)COCc1ccccc1 -0.456
COc1ccc([Si](C)(C)[C@@H]2[C@@H](CC(=O)N3CCC[C@H]3CO)O[C@]3(C(=O)N(Cc4ccc(N5CCOC5=O)cc4)c4ccccc43)[C@H]2C)cc1 0.459
C=C(CCCC)C(=O)CC[C@H](OC(=O)c1ccccc1-c1ccccc1C(=O)O)c1ccc(OCCO)cc1 -0.636
COC(=O)[C@@]1(Cc2ccc(F)cc2)[C@H]2c3cc(C(=O)N4CCCC4)n(Cc4ccccn4)c3C[C@H]2CN1C(=O)c1ccccc1 -0.962
O=C1NC(=O)C2C1C=CC(C(O)c1ccc([N+](=O)[O-])cc1)N2Nc1ccccn1 (stereo unspecified) -0.372
CCCC#C[Si](O[C@H](CC)c1cn(Cc2ccccc2)nn1)(C(C)C)C(C)C -0.195
COCCCNC(=O)[C@@]1(CCC(=O)OC(C)(C)C)COC(c2ccc(OCCCO)cc2)=N1 0.624
C=C(CCCC)/C(=C/C[C@H](OC(C)=O)c1cccc(OCCO)c1)c1cnc2ccccc2c1 0.211
CN(C)C(=O)[C@]1(Cc2ccccc2)N=C(c2ccc(OCCCO)cc2)O[C@@H]1c1ccccc1CN=[N+]=[N-] 0.686
Cc1ccc(S[C@]2(C(=O)NCc3ccccc3)CC(=O)N(Cc3ccccc3C(F)(F)F)[C@@H]2c2ccc(CO)cc2)cc1 1.46
CCCN1C(=O)[C@]2(CCC(=O)OC(C)(C)C)N=C(c3ccc(OCCCO)cc3)O[C@@H]2c2ccccc21 0.0565
C[N+](C)(C)CCCC[C@@H]1NC(=O)[C@H]2C[C@@H](C(=O)NCCCCCNC(=O)CS)[C@@H](c3cccc(OCCO)c3)N2C1=O -0.779
CO[C@H]1O[C@H](CO)[C@@H](OC(=O)Nc2ccccc2-c2ccccc2)[C@H](OC(=O)Nc2ccccc2)[C@H]1OC(=O)Nc1ccccc1 0.172
CC(C)=C1C(=O)C(c2ccccc2)=C2CN3C(=O)N(CCc4ccccc4)C(=O)[C@]3(C)[C@H]21 -0.456
C[C@]1(C(=O)O)c2ccccc2C(=O)N(Cc2cc(F)cc(C(F)(F)F)c2)[C@H]1c1ccc(CO)cc1 -0.808
CN(C)CCCNC(=O)[C@@]1(Cc2ccccc2I)c2ccccc2C(=O)N(C2CCCCC2)[C@H]1c1ccc(CO)cc1 -0.707
C#CCN1[C@@H](Cc2ccccc2)C(=O)O[C@H](Cc2ccccc2)[C@@H]1/C=C/C1CC1 1.06
CCCc1cc2c(n1CCc1ccc(Cl)cc1)C(C)C1CN(C(=O)c3ccccc3)C(C)(C(=O)OC)C21 (stereo unspecified) -1.33
CN1C(=O)[C@@H]2[C@@H](CC(COc3ccccc3)=C3[C@@H](CCc4ccccc4)OB(O)C[C@@H]32)C1=O -0.0443
CC(C)(C)OC(=O)CC[C@]1(C(=O)NCC(O)CO)N=C(c2ccc(OCCCO)cc2)O[C@H]1c1ccccc1N=[N+]=[N-] (stereo partly specified) 0.0611
COc1ccc([Si](C)(C)[C@H]2[C@H](CC(=O)N3CCC[C@H]3CO)O[C@@]3(C(=O)N(Cc4ccc(N5CCCCC5=O)cc4)c4ccccc43)[C@@H]2C)cc1 -0.244
C=CCOC(=O)[C@H]1[C@@H]2C(=O)O[C@@H](c3ccccc3)[C@@H](c3ccccc3)N2[C@@H](c2ccc(OCCOC(=O)[C@@H]3C[C@@H]4C(=O)N[C@@H](CCCC[N+](C)(C)C)C(=O)N4[C@@H]3c3ccc(O)cc3)cc2)[C@]12C(=O)Nc1ccc(I)cc12 -1.11
O=C(NCc1ccc(F)cc1)[C@H]1C[C@H]2C(=O)N3CCC[C@H]3C(=O)N2[C@H]1c1ccc(O)cc1 -0.545
